Source: PubChem
PKM2 act: increases activity of human pyruvate kinase M2. P14618. purified PKM2, Kinase-Glo ATP luminescence, activation; response scale: 0% is enzyme alone, no compound. Potency, µM (highest dose often 57.5 µM), hits mostly activators. 0.34% of 260,000 active; note: nearly all actives have a fitted effect of over 55% in size
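ATP formation by purified human PK-M2, quantified via coupled luciferase luminescence after 1 h at room temperature with 0.1 mM ADP and 0.5 mM PEP final.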
Six1-Eya2 inh: blocks human Six1 binding to Eya2; Q15475+O00167; AlphaScreen GST-Six1/His-Eya2 binding, biochemical; hits give low values; activity change, % (no concentration beside the values); 0.56% of 360,000 active; AID 651725; in the data active = activity change below about -65%; inconclusive = mostly about -30% to -63%
Target sequence (O00167 whole entry, looked up): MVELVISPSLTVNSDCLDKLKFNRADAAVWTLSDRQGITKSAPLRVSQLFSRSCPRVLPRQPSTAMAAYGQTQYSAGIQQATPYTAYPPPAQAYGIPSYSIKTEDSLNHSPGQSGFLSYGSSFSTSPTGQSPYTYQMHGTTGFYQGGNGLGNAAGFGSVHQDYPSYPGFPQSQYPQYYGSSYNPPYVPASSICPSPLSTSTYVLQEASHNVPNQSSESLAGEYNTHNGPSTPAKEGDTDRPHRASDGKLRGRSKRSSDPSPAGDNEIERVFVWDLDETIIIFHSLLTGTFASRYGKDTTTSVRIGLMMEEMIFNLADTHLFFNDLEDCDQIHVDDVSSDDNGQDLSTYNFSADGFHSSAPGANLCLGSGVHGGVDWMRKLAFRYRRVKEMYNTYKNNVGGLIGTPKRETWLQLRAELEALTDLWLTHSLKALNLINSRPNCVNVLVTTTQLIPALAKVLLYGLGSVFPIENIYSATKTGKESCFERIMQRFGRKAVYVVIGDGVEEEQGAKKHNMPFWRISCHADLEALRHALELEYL
Target sequence (Q15475 whole entry, looked up): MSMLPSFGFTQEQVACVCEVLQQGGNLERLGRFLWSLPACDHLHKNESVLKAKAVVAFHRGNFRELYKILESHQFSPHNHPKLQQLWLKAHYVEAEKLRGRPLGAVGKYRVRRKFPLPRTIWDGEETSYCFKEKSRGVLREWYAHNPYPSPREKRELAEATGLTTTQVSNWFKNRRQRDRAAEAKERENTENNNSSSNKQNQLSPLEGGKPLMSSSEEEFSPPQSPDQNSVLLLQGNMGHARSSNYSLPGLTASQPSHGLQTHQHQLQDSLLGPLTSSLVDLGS
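Compounds are tested against tagged Six1 and Eya2 proteins bridged by glutathione donor and nickel acceptor beads; after a one-hour incubation at 37 °C without light, AlphaScreen emission is recorded.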
RORgamma inh: inhibitors of mouse ROR gamma transcriptional activity; P51450; Potency, µM (series often up to 53.6 µM), actives largely listed as inhibitors; 5.4% of 310,000 active; Drosophila S2 Gal4-RORgamma UAS-luciferase reporter, 20 h; note: nearly all actives have a fitted effect of over 60% in size
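Luciferase reporter read in Schneider cells carrying Gal4-RORγ (mouse) and UAS-Photinus luciferase; cells given compound 1 h before 700 uM copper sulfate induction, then incubated 20 h at ambient temperature.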
Gal4-VP16 FLuc: counter-screen for ROR gamma inhibitors: Gal4-VP16 reporter; Drosophila S2 Gal4-VP16 UAS-luciferase, luminescence, 20 h; Potency, µM (top dose mostly 53.6 µM), actives largely listed as inhibitors; 3.5% of 310,000 active;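 note: Gal4-VP16 expression switched on by copper sulfate through the metallothionein promoter; nearly all actives have a fitted effect of over 50% in size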
CtBP-E1A inh: blocks the CtBP interaction with E1A; AlphaScreen GST-E1A/His-CtBP binding, 1536-well; hits give low values; activity change, % (no concentration beside the values); 0.49% of 340,000 active; in the data active = activity change below about -65%; inconclusive = mostly about -30% to -63%
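Protein mix (5X: 125 nM each GST-E1A, His-CtBP) was incubated with pinned compound 2 h at 37 deg C in dark, in 50 mM Tris pH 8.0 buffer with 300 mM NaCl. Glutathione donor and nickel acceptor beads followed; AlphaScreen signal read after 1 h.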
Each line names hits and unclear results; the compound was inactive in the other large screens. In the library only some 5.6% were active in any assay of this set; here they are far more common. Unless noted, calls come from the whole dose curve; as a rule, active = well fitted curve in the direction sought with a large enough effect; inconclusive = small, poorly fitted or top-dose-only effect, or another doubt; inactive = no such curve, though single readings can be large; an effect the other way counts as inactive or inconclusive.

Cc1ccc(C(=O)NC(=S)NNC(=O)COc2ccccc2C)cc1	RORgamma inh 4µM, Gal4-VP16 FLuc inconclusive
COCC(=O)N/N=C\c1ccc(OC/C=C/c2ccccc2)c(OC)c1	RORgamma inh 13µM, Gal4-VP16 FLuc inconclusive
CN(Cc1cn(Cc2ccc(Cl)cc2)nn1)C1CN(Cc2cn(Cc3ccc(Cl)cc3)nn2)S(=O)(=O)C1 (stereo not drawn)	none (no result: PKM2 act, RORgamma inh, Gal4-VP16 FLuc)
COc1ccccc1-c1cn[nH]c1-c1ccc(O)cc1O	RORgamma inh inconclusive, Gal4-VP16 FLuc inconclusive (no result: PKM2 act)
Cc1ccc(-c2csc3ncnc(SCC(=O)Nc4nnc(C)s4)c23)cc1	none
CCc1ccccc1NNC(=O)CCc1ccccc1	none
Cc1c(Cl)cccc1NS(=O)(=O)c1c(C(=O)N2CCOCC2)c(C)n(C)c1C	none (no result: PKM2 act)
CCOC(=O)c1cnc(-n2nc(C)cc2C)nc1Oc1ccccc1F	RORgamma inh 5µM, Gal4-VP16 FLuc inconclusive
CCOC(=O)[C@]12CCCC=C1N(Cc1ccc(Cl)cc1Cl)C(=O)[C@H](CC(=O)NCc1cccc3ccccc13)C2	none (no result: PKM2 act, RORgamma inh, Gal4-VP16 FLuc)
C/C(CC(=O)Nc1cccc(Cl)c1Cl)=N\NC(=O)c1ccccc1N	RORgamma inh 13µM
CCNC(=S)NNC(=O)c1cc(-c2ccccc2C)nc2ccccc12	RORgamma inh 0.56µM
Cc1cc(C)n(-c2ccc(C(=O)Nc3cccc(S(=O)(=O)N(C)C)c3)cc2)n1	Six1-Eya2 inh inconclusive, RORgamma inh inconclusive, Gal4-VP16 FLuc 7.1µM, CtBP-E1A inh inconclusive
S=C(NCc1ccccc1)NC1CCCc2ccccc21 (stereo not drawn)	RORgamma inh 2.5µM, Gal4-VP16 FLuc 11µM (no result: CtBP-E1A inh)
CCOCCCNC(=S)NC1CC2CCC(C1)N2Cc1ccccc1 (stereo not drawn)	none
N#Cc1c(Nc2ccccc2Cl)s[nH]c1=O	RORgamma inh 1.3µM, Gal4-VP16 FLuc 3.2µM
CCc1nn(C)c(-c2n[nH]c(=S)n2N)c1Cl	none
O=C(Oc1ccnc2cc(Cl)ccc12)N1CCCCCC1	Gal4-VP16 FLuc 13µM
O=C(Nc1cccc(O)c1)c1noc2c1CCc1ccccc1-2	RORgamma inh 0.35µM, Gal4-VP16 FLuc 1.4µM
Cc1sc2ncnc(OCC(=O)NC3CCS(=O)(=O)C3)c2c1C (stereo not drawn)	none (no result: CtBP-E1A inh)
Oc1ccccc1-c1cc(-c2ccccc2)no1	none
Cc1ccc(C)c(S(=O)(=O)N2CCCOC2CNC(=O)C(=O)NCc2ccccn2)c1 (stereo not drawn)	none
C#C[C@]1(O)CC[C@H]2[C@@H]3CCC4=CCCC[C@@H]4[C@H]3C(=C)C[C@@]21CC	none (no result: PKM2 act, Six1-Eya2 inh, CtBP-E1A inh)
COc1ccc(C(=O)/C=C2\Sc3ccccc3N2C)cc1	RORgamma inh inconclusive, Gal4-VP16 FLuc inconclusive
CCOC(=O)c1nn(C23CC4CC(CC(C4)C2)C3)c2c1C(=O)N(c1ccc(C)cc1)C2=O	RORgamma inh 11µM, Gal4-VP16 FLuc 7.1µM
CCOC(=O)Cc1csc(SCn2nnc3ccccc3c2=O)n1	none
O=C(CCc1ccccc1)NC(=S)Nc1cc(C(F)(F)F)ccc1N1CCOCC1	RORgamma inh 7.1µM, Gal4-VP16 FLuc inconclusive
Cc1ccc(C(=O)Nc2ncc(Cc3ccc(SC(F)F)cc3)s2)cc1	RORgamma inh 13µM, Gal4-VP16 FLuc inconclusive
CC[C@H](C)[C@H]1CNC(=O)C(=O)N1CC1CCN(CCc2ccccc2)CC1	none (no result: PKM2 act, RORgamma inh, Gal4-VP16 FLuc)
CC(C)(C)C1CCC(=NNC(=S)NCc2ccccc2)CC1 (stereo not drawn)	RORgamma inh 10µM, Gal4-VP16 FLuc inconclusive
O=C(Nc1ccc2c(c1)OCCO2)C1CC(c2ccccc2Cl)=NO1 (stereo not drawn)	none (no result: PKM2 act)
CCCCn1c(O)c(N=NC(=O)c2ccncc2)c2cc(Br)ccc21	RORgamma inh inconclusive
Cc1nc2cc(NC(=O)c3ccc(Br)s3)ccc2s1	RORgamma inh 5µM, Gal4-VP16 FLuc inconclusive
OCCC1CN(Cc2nc3ccccc3s2)CCN1CCc1ccccc1 (stereo not drawn)	none
COc1ccccc1CNCC(O)(c1ccc(F)cc1)c1ccc(F)cc1	none (no result: PKM2 act, CtBP-E1A inh)
COc1ccc(N2CCN(C(=S)Nc3ccccc3)CC2)cc1	RORgamma inh 12.6µM, Gal4-VP16 FLuc inconclusive
C=CCc1cccc(/C=N/NC(=O)CNc2ccccc2OC)c1O	RORgamma inh 1.26µM, CtBP-E1A inh inconclusive
COc1cccc(-c2nn3c(-c4ccccn4)nnc3s2)c1	Six1-Eya2 inh inconclusive, CtBP-E1A inh inconclusive
CN(C)S(=O)(=O)c1cccc(NC(=S)N2CCc3ccccc32)c1	RORgamma inh 14.1µM, Gal4-VP16 FLuc inconclusive
Cn1cccc1CC(=O)NNC(=S)Nc1ccc(Cl)cc1	RORgamma inh 11µM, Gal4-VP16 FLuc inconclusive
Cc1ccc(Nc2nc(-c3ccc(O)c(O)c3)cs2)nc1	PKM2 act inconclusive, RORgamma inh 13µM, Gal4-VP16 FLuc 6.3µM
CCCCNC(=S)N(CCO)Cc1cc2cc3c(cc2[nH]c1=O)OCCO3	none
COc1ccccc1/C=N/Nc1cc(C)nc(N2CCOCC2)n1	none (no result: CtBP-E1A inh)
O=C(Cc1noc2ccccc12)NNC(=S)Nc1ccccc1	RORgamma inh inconclusive
O=S(=O)(NC1CCCC1)c1ccc(F)cc1F	none (no result: PKM2 act, RORgamma inh, Gal4-VP16 FLuc)
Cc1ccc2c(Cl)c(C)c(N3CCCC3)nc2n1	RORgamma inh 2.82µM, Gal4-VP16 FLuc 11.2µM
CCOC(=O)N1CCN(C(=O)CCCn2c(=S)[nH]c3ccc(Br)cc3c2=O)CC1	RORgamma inh 12.6µM, Gal4-VP16 FLuc inconclusive
COc1ccc(-c2cc(-c3n[nH]c(=S)n3-c3cc(OC)ccc3OC)[nH]n2)cc1	RORgamma inh inconclusive
COc1ccc(-c2cc(-c3cc(C)ccc3O)[nH]n2)cc1	RORgamma inh 3.98µM, Gal4-VP16 FLuc inconclusive
Cc1ccc(Nc2nc(-c3c(C)nc4ncccn34)cs2)cc1	Six1-Eya2 inh -75, RORgamma inh inconclusive, CtBP-E1A inh -90
O=C(OCC(=O)N1CCCCC1)c1cc2ccccc2cc1O	none
O=C(N/N=C/c1ccco1)C(O)C(O)C(=O)N/N=C/c1ccco1 (stereo not drawn)	none
CCn1c(Cc2ccc(OC)cc2)nc2ccccc21	RORgamma inh 11µM, Gal4-VP16 FLuc 35µM
COc1ccc(-c2nnc(SCc3nc4ccccc4c(=O)[nH]3)o2)cc1	none
C[C@H](NC(=O)CNC(=O)[C@@H](NC(=O)[C@H](Cc1ccccc1)NC(=O)CNC(=O)CNC(=O)[C@@H](N)Cc1ccccc1)[C@@H](C)O)C(=O)N[C@@H](CCCN=C(N)N)C(=O)N[C@@H](CCCCN)C(=O)N[C@@H](CO)C(=O)N[C@@H](C)C(=O)N[C@@H](CCCN=C(N)N)C(=O)N[C@@H](CCCCN)C(N)=O	none (no result: PKM2 act, Six1-Eya2 inh, CtBP-E1A inh)
COc1ccc(C(=O)Oc2cccc3cccnc23)cc1[N+](=O)[O-]	Six1-Eya2 inh -88, RORgamma inh 2.2µM, Gal4-VP16 FLuc 3.2µM, CtBP-E1A inh -72
O=C(NC(=S)NCc1ccccc1)C1CC1	RORgamma inh 6.3µM, Gal4-VP16 FLuc inconclusive
Cc1nn(Cc2n[nH]c(=S)n2Cc2ccccc2)c(C)c1Cl	RORgamma inh 5.6µM, Gal4-VP16 FLuc 20µM
Cc1ccc(S(=O)(=O)N2CCN(C(=O)COC(=O)COc3ccc(Cl)cc3)CC2)c(C)c1	none (no result: PKM2 act, RORgamma inh, Gal4-VP16 FLuc)
CN(Cc1ccccc1)C(=O)c1[nH]cnc1C(=O)N[C@@H](CCCCNC(=O)OC(C)(C)C)C(=O)OC(C)(C)C	RORgamma inh 7.1µM, Gal4-VP16 FLuc inconclusive (no result: CtBP-E1A inh)
Cc1ccc(C(CCNC(C)c2cccs2)c2ccco2)cc1 (stereo not drawn)	none
